# Results filed as inconclusive are left out. Calls of active or inactive are those of the source. How the source made its calls: active means hit-call score of the fitted dose curve at least 0.9, where 1 is the maximum; inconclusive means response in the unintended direction; inactive means score below 0.9.
# Target: human Vitamin D Receptor (VDR), VDR (gene 7421) (UniProt P11473)
# Test: ATG_VDR_TRANS: Attagene TRANS-FACTORIAL HepG2 Assay for human Vitamin D Receptor (VDR) (AID 2283022)
# Protocol: ATG_TRANS is a cell-based, multiplexed-readout assay that uses HepG2, a human liver cell line, with measurements taken at 24 hours after chemical dosing in a 24-well plate.ATG_VDR_TRANS is one of 30 assay component(s) measured or calculated from the ATG_TRANS assay. It is designed to make measurements of mRNA induction, a form of inducible reporter, as detected with fluorescence intensity signals by Reverse transcription polymerase chain reaction (RT-PCR) and Capillary electrophoresis technology.Data from the assay component ATG_VDR_TRANS was analyzed into 1 assay endpoint. This assay endpoint, ATG_VDR_TRANS, was analyzed in the positive analysis fitting direction relative to DMSO as the negative control and baseline of activity. Using a type of inducible reporter, measures of mRNA for gain-of-signal activity can be used to understand the reporter gene at the transcription factor-level as they relate to the gene VDR. Furthermore, this assay endpoint can be referred to as a primary readout, because this assay has produced multiple assay endpoints where this one serves a reporter gene function. To generalize the intended target to other relatable targets, this assay endpoint is annotated to the nuclear receptor intended target family, where the subfamily is non-steroidal.
# Human liver HepG2 cells are transiently transfected with multiple reporter transcription units (MRTUs) in 6-well plates using FuGene 6 reagent (Roche; 3 ml FuGene/1 mg DNA). The MRTU constructs are regulated by a cis-regulating element (promoter). […] A major difference between the CIS and TRANS system is that in CIS activities of endogenous TFs are measured, whereas the TRANS assay evaluates changes in activities of exogenous, chimeric NR-Gal4 proteins. […] At the end of 24 hour incubation, total RNA was isolated using TriZol reagent (Invitrogen). The isolated RNA is then reverse-transcribed using oligo(dT) primer and Mo-MLV reverse transcriptase (Invitrogen) with DNAse I (Ambion) treatment for 30 min. The one-tenth of the produced cDNA was amplified by PCR using Taq DNA polymerase (Invitrogen) and two reporter sequence-specific primers. The PCR products were fluorescently labeled by primer extension with 6-arboxyfluorescein (6-FAM) 5'-labeled reporter sequence-specific primer (2 min at 95 C, 20 s at 68 C and 10 min at 72 C) and these products were digested with 5U of HpaI (New England Biolabs) for 2h at 37 C. The fragments were purified using Qiaquick PCR columns (Qiagen), analyzed on an ABI 3130xL genetic analyzer (Applied Biosystems) with peak positions identified by using a set of X-rhodamine (ROX)-labeled MapMarker1000 molecular weight standards (BioVentures). The raw capillary electrophoresis data was processed using Attagraph software (Attagene).
# human Vitamin D Receptor (VDR), VDR (gene 7421), sequence (P11473 whole entry, looked up): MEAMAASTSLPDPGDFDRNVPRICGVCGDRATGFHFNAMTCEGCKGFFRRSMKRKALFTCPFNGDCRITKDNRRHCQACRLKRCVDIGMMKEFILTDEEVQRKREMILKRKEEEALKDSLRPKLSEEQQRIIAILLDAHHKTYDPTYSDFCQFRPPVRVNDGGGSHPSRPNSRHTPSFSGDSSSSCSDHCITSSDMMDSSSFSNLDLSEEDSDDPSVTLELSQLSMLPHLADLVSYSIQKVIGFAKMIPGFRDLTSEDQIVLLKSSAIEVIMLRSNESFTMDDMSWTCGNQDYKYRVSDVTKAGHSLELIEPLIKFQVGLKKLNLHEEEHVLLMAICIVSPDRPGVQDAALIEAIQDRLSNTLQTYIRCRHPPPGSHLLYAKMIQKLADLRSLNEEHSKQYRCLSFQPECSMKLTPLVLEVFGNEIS
row,Structure (SMILES),outcome
1,CCC(C)(C)c1cc(O)c(C(C)(C)CC)cc1O,inactive
2,CCC(=O)OC/C=C(\C)CCC=C(C)C,inactive
3,Nc1cc([N+](=O)[O-])ccc1C(=O)O,inactive
4,C=C1CC/C=C(\C)CC[C@@H]2[C@@H]1CC2(C)C,inactive
5,CC(=O)C1C(=O)C=C(C)OC1=O (stereo not given),inactive
6,Brc1cc(Br)cc(Br)c1,inactive
7,CCCCOC(=O)C(C)OC(=O)CCC (stereo not given),inactive
8,O=C1OC2(c3ccc(O)cc3Oc3cc(O)ccc32)c2ccccc21,inactive
9,C[C@]12CC[C@@H]3c4ccc(O)cc4CC[C@H]3[C@@H]1CC[C@@H]2O,inactive
10,CC(C)CCOC(=O)CC(C)C,inactive
11,CCCC1CCOC(C)S1 (stereo not given),inactive
12,c1ccc(Cc2ccccc2)cc1,inactive
13,C=CC(O)CCCCC (stereo not given),inactive
14,CC(=O)C1=C(C)[C@@H]2C[C@@]3(C1)[C@H](C)CC[C@H]3C2(C)C,inactive
15,CCCCCCCOC(C)=O,inactive
16,COC(=O)C(C)Oc1ccc(Oc2ncc(C(F)(F)F)cc2Cl)cc1 (stereo not given),inactive
17,C=C/C(C)=C/C/C=C(\C)CCC=C(C)C,inactive
18,CCCCC(CC)COCCO (stereo not given),inactive
19,CC/C=C\C#N,inactive
20,CC(=O)Oc1c(C)c(C)c2c(c1C)CC[C@@](C)(CCC[C@H](C)CCC[C@H](C)CCCC(C)C)O2,inactive

row,Structure (SMILES),outcome
1,CC1=CC[C@@H](C(C)(C)O)CC1,inactive
2,CC(=O)Nc1cc(S(=O)(=O)O)cc2cc(S(=O)(=O)O)c(N=Nc3ccccc3)c(O)c12,inactive
3,CCCCCCCCCCCCCCCCCC(=O)OCCCCCCCCCCCCCC(C)C,inactive
4,O=C(O)c1cccc(Cl)n1,inactive
5,[Cl][Dy]([Cl])[Cl],inactive
6,CCCCOCC(C)OCC(C)O (stereo not given),inactive
7,O=C(OCc1ccccc1)c1ccccc1O,inactive
8,c1ccc(OCCOc2ccccc2)cc1,inactive
9,CCCCCCCCCCCCS,inactive
10,CC(C)(C)C1CCC(O)CC1 (stereo not given),inactive
11,CC(=N[Si](C)(C)C)O[Si](C)(C)C,inactive
12,COC(=O)c1ccc(C(=O)OC)cc1,inactive
13,CN(C)C,inactive
14,CCCO[Si](OCCC)(OCCC)OCCC,inactive
15,C=CCCCCCCCCC(=O)OCC,inactive
16,C=C(C)C(=O)OCCOCCOC(=O)C(=C)C,inactive
17,CCCCCCCCSCc1cc(C)c(O)c(CSCCCCCCCC)c1,inactive
18,OCCCO,inactive
19,C=C1CC[C@H]2O[C@]2(C)CC[C@@H]2[C@@H]1CC2(C)C,inactive
20,CN(C)c1ccc(C=O)cc1,inactive

# — PubChem BioAssay (EPA / NIEHS)
